Compound activity deposited in PubChem by several laboratories.
Only some compounds are listed: those with a hit (about 2.8% of all), similar ones and a draw of the others.
GAA850 FXN act: activators of GAA850 frataxin (FXN) promoter; 360,000 compounds, 0.56% hits; HEK293 lucGAA850 FXN promoter luciferase reporter, 24 h; percent of 10 µM SAHA response; activation, % at 6 µM;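 active = activation above the average of all compounds screened plus 3 SD, cutoff fixed separately per campaign, cut at about 7.5% in these data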;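 also: 0% = DMSO wells and 100% = 10 µM SAHA wells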
esBAF inh: blocks esBAF chromatin remodeling in mouse ES cells | Bmi1-luciferase knock-in reporter, 24 h; 100% = twice the neutral-well signal | reporter increase, % at 12.5 µM | 350,000 compounds, 2% hits | AID 602393; in the data active = activation above about 40%; inconclusive = no clear call, values can overlap the other calls;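 also: 0% = median of the plate's neutral control wells and 100% = double that signal; a rise in the Bmi1 reporter signal indicates esBAF inhibition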
Wnt bcat act: activators of Wnt/beta-catenin signaling; Wnt/beta-catenin reporter cell assay, activator, plate reader; 300,000 compounds, 1.2% hits; activation, % at 9.35 µM; AID 743398; in the data active = activation above about 30%, passing the limit was not always enough; inconclusive = no clear call, values can overlap the other calls;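 also: 0% = neutral control wells and 100% = positive control wells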
MITF TRPM1 HTS: MITF TRPM1 promoter activation in melanoma cells | SK-MEL-5 TRPM1-promoter luciferase, 24 h; % of positive control, neutral wells = 0 | activation, % at 12.5 µM | 300,000 compounds, 0.75% hits | AID 588334;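 active = mean activation of at least 80% with every replicate also reaching 80%; inconclusive = mean reaches 80% but some replicate falls short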;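 also: 0% = neutral control wells and 100% = parthenolide positive control wells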
GAA30 counter: counter-screen for GAA850 frataxin promoter activators: GAA30 promoter activation | 1,900 compounds, 66% hits | activation, % at 6 µM | shares compounds with GAA850 FXN act | HEK293 lucGAA30 FXN promoter luciferase, 24 h; DMSO = 0%, 5 µM ipriflavone = 100%;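 active = mean activation above the mean of solvent-only control wells plus 3 SD, cut at about 22% in these data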;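 also: counterscreen of GAA850 promoter hits where activity marks nonselective or luminescence artifacts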
GAA850 confirm: confirmation of GAA850 frataxin (FXN) promoter activators | HEK293 lucGAA850 FXN promoter luciferase reporter, 24 h; 100% = activation by SAHA | activation, % at 6 µM | shares compounds with GAA850 FXN act | 1,900 compounds, 86% hits;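 active = mean activation above a set limit taken from the primary screen, cut at about 8% in these data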;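 also: 0% = DMSO wells and 100% = 10 µM SAHA wells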
Starred values were filed as active, the others as inactive; ! = repeats disagree.

CCc1nc2sc(C#N)c(N)c2c2c1CCCC2 was read as GAA850 FXN act 10*, esBAF inh -3, MITF TRPM1 HTS -10, GAA30 counter 14 and GAA850 confirm 14*.
C[C@@H]1CN([C@@H](C)CO)C(=O)c2cccc(NS(=O)(=O)c3ccc(F)cc3)c2O[C@@H]1CN(C)S(C)(=O)=O was read as esBAF inh 1.
C=C1c2cccc(O)c2C(O)=C2C(=O)[C@]3(O)C(O)=C(C(N)=O)C(=O)[C@@H](N(C)C)[C@@H]3[C@@H](O)[C@H]12 was read as GAA850 FXN act 17*, esBAF inh 3, Wnt bcat act -1, MITF TRPM1 HTS -7, GAA30 counter 28* and GAA850 confirm 9.6*.
CC(Oc1ccc(C(C)(C)C)cc1)C(=O)NCC(c1ccco1)N1CCCC1 (configuration not stated) was read as GAA850 FXN act 8.4*, esBAF inh 2, Wnt bcat act -3, MITF TRPM1 HTS 7, GAA30 counter 16 and GAA850 confirm 9.6*.
Screening C[C@@H]1CCCCO[C@@H](CN(C)S(=O)(=O)c2ccc(F)cc2)[C@H](C)CN([C@@H](C)CO)C(=O)c2cc(NC(=O)c3ccncc3)ccc2O1 returned esBAF inh 5.
For CCNC(=O)[C@H]1[C@H](CO)[C@H]2Cn3c(ccc(-c4ccccc4F)c3=O)[C@H]2N1C(=O)CC the results were esBAF inh 7.
For C[C@@H]1CN([C@H](C)CO)C(=O)Cc2cc(NC(=O)C3CC3)ccc2O[C@H]1CN(C)CC1CCCCC1 the results were esBAF inh -1.
COc1ccc(C(=O)N/N=C/c2ccccn2)cc1OC was read as GAA850 FXN act 1, esBAF inh 11, Wnt bcat act 2 and MITF TRPM1 HTS 2.
Screening CC(=O)N1CC(=O)N=C1SCC(=O)Nc1nc(C)c(-c2ccccc2)s1 returned GAA850 FXN act 8.0*, esBAF inh -8, Wnt bcat act -3, MITF TRPM1 HTS 5, GAA30 counter 44* and GAA850 confirm 22*.
Screening COc1ccc(C(=O)Nc2ccccc2C(=O)N/N=C/c2ccccn2)cc1OC returned GAA850 FXN act 10*, Wnt bcat act 9, GAA30 counter -110 and GAA850 confirm -32.
c1ccc(-c2n[nH]c(-c3ccccn3)n2)nc1 was read as GAA850 FXN act 7.7*!, esBAF inh -8, Wnt bcat act 11, MITF TRPM1 HTS 35, GAA30 counter 102* and GAA850 confirm 27*.
`CO[C@H]1CN(C)C(=O)c2ccc(NC(=O)c3cnccn3)cc2OC[C@H](C)NC[C@H]1C` gave esBAF inh 0.
`O=C1/C(=C/c2ccc(F)cc2)Oc2cc(OC(=O)N3CCOCC3)ccc21` gave GAA850 FXN act 0, Wnt bcat act 1 and MITF TRPM1 HTS 26.
For C[C@H]1CN([C@@H](C)CO)C(=O)c2cc(NC(=O)CCC(F)(F)F)ccc2O[C@@H]1CN(C)S(=O)(=O)c1cn(C)cn1 the results were esBAF inh -10.
COCCCNc1nc(SCc2ccccc2)nc2sc3c(c12)CCC3 was read as GAA850 FXN act 14*, esBAF inh 7, Wnt bcat act -2, GAA30 counter 31* and GAA850 confirm 21*.
C[C@@H]1CCCCO[C@@H](CN(C)CC2CCCCC2)[C@H](C)CN([C@H](C)CO)C(=O)c2cc(NC(=O)c3ccccc3)ccc2O1 was read as esBAF inh -6.
C[C@H]1CN([C@@H](C)CO)C(=O)c2cc(C3=CCCCC3)cnc2O[C@@H]1CN(C)C(=O)Nc1ccc(F)cc1 was read as esBAF inh 3.
C[C@H]1CN([C@@H](C)CO)C(=O)c2cc(NC(=O)c3ccncc3)ccc2O[C@@H]1CN(C)CC1CCCCC1 was read as esBAF inh -2.
For COc1c(F)c(F)c(C(=O)Nc2ccccc2N2CCN(C(=O)C(C)C)CC2)c(F)c1F the results were GAA850 FXN act 11*, esBAF inh 4, MITF TRPM1 HTS -16, GAA30 counter 8 and GAA850 confirm 3.
CN(C)c1ncnc2sc(-c3ccccc3)cc12 was read as GAA850 FXN act 9.0*, esBAF inh 17, Wnt bcat act 6, MITF TRPM1 HTS 24, GAA30 counter 46* and GAA850 confirm 18*.
For COCCNc1nc(SC)nc2sc3c(c12)CCN(C)C3 the results were GAA850 FXN act 1, esBAF inh -2, Wnt bcat act 1 and MITF TRPM1 HTS -9.
For O=C1/C(=C/c2ccccc2)Oc2cc(OC(=O)N3CCOCC3)ccc21 the results were GAA850 FXN act 7.8*, esBAF inh -12, MITF TRPM1 HTS 14, GAA30 counter 62* and GAA850 confirm 24*.
For CCOc1ccccc1NC(=O)/C(C#N)=C/c1c(C)nn(-c2ccc(F)cc2)c1Cl the results were GAA850 FXN act 1, Wnt bcat act -4 and MITF TRPM1 HTS 6.
`CC(C)(C)Nc1ncnc2sc(-c3ccccc3)cc12` gave GAA850 FXN act 1, esBAF inh 9, Wnt bcat act 0 and MITF TRPM1 HTS -10.
`O=C(N[C@H]1CC[C@H](CCNS(=O)(=O)c2ccc(F)cc2)O[C@@H]1CO)c1cnccn1` gave esBAF inh 6.
For Cc1ccc(NN2C(=O)C=C(c3ccccc3)C2=O)cc1 the results were GAA850 FXN act 10.0*, Wnt bcat act -6, GAA30 counter 32* and GAA850 confirm 28*.
For O=S(=O)(NCC(c1ccccc1)N1CCC(O)CC1)c1ccc(Cl)cc1 (configuration not stated) the results were GAA850 FXN act 0, esBAF inh 2, Wnt bcat act -3 and MITF TRPM1 HTS -6.
`Cc1noc(C)c1NC(=O)Nc1ccc2c(c1)C(=O)N([C@@H](C)CO)C[C@H](C)[C@H](CN(C)CC1CC1)O2` gave esBAF inh 0.
Screening COc1ccccc1-c1ccc2c(c1)C(C)(Cc1ccc(Cl)c(Cl)c1)C(=O)N2 (configuration not stated) returned GAA850 FXN act 17*, esBAF inh 21, Wnt bcat act -19, GAA30 counter 29* and GAA850 confirm 11*.
C[C@H]1c2cccc(O)c2C(O)=C2C(=O)C3(O)C(O)=C(C(N)=O)C(=O)[C@@H](N(C)C)[C@@H]3[C@@H](O)[C@@H]21 (some centres not stated) was read as GAA850 FXN act 17*, esBAF inh 7, Wnt bcat act 10, MITF TRPM1 HTS 7, GAA30 counter 22* and GAA850 confirm 3.
`CCOc1ccc(-c2csc(NC(=O)CSC3=NC(=O)CN3C(C)=O)n2)c2ccccc12` gave GAA850 FXN act 1, Wnt bcat act -5 and MITF TRPM1 HTS 2.
Cc1snc(SCC(=O)c2ccc(F)cc2)c1C#N was read as GAA850 FXN act 8.2*, Wnt bcat act 12, MITF TRPM1 HTS 55, GAA30 counter 79* and GAA850 confirm 28*.
For COc1ccc(-c2noc(-c3ccccc3Cl)n2)cc1OC the results were GAA850 FXN act 8.6*, esBAF inh inconclusive, Wnt bcat act 0, MITF TRPM1 HTS 86*, GAA30 counter 112* and GAA850 confirm 40*.
For O=C(C[C@H]1C=C[C@@H](NC(=O)NC2CCCC2)[C@@H](CO)O1)NCc1ccc(F)cc1 the results were esBAF inh 2.
For C[C@H](CO)N1C[C@H](C)[C@@H](CN(C)C)Oc2ncc(-c3ccc(C(=O)N(C)C)cc3)cc2C1=O the results were esBAF inh 5.
